Values joined by “and” are separate entries in the source; they are usually repeats but may differ in a detail not shown here. Identical values can stand only once. Records with an inconclusive call do not appear. The source holds several records for some structures; these can differ, active in one and inactive in another. Active and inactive are the calls of the source. The calls were made as follows, unless noted: active = hit-call score of the fitted dose curve at least 0.9, where 1 is the maximum; inactive = score below 0.9.
Legend:
[1] = read-out: Monocyte Chemoattractant Protein-1 (MCP1), CCL2 (gene 6347); assay: BSK_SAg_MCP1: BioMAP Diversity Plus: SAg Assay for Monocyte Chemoattractant Protein-1 (MCP1) Biomarker Activity (AID 2283090); settings: primary human HUVEC with PBMC; actives raise or lower the signal
Procedure, shortened: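 MCP-1 levels in the endothelial–PBMC SAg co-culture were quantified by ELISA at 24 h post-dosing; both increases and decreases versus DMSO scored. Cytotoxicity monitored by SRB total protein in parallel cultures.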

[2] = read-out: E-selectin (Homo sapiens) (UniProt P16581); assay: BSK_SAg_Eselectin: BioMAP Diversity Plus: SAg Assay for Eselectin Biomarker Activity (AID 2283091); settings: primary human HUVEC with PBMC; actives raise or lower the signal
Procedure, shortened: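 Endpoint values derive from bidirectional fitting relative to DMSO, using ELISA-measured E-selectin in a human vascular co-culture (umbilical vein endothelium plus PBMC) sampled 24 h after dosing.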

[3] = BSK_SAg_PBMCCytotoxicity: PBMC Cytotoxicity Assessment in the BioMAP Diversity Plus: SAg Assay (AID 2283093); settings: primary human HUVEC with PBMC;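 also: PBMC viability measured as Alamar Blue reduction fluorescence at 546/580 nm; fitted both ways against DMSO so a hit may be loss or gain of signal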;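 as to AC50: PBMC superantigen activated with SEB plus TSST-1 one hour after compound addition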
Procedure, shortened: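 Human umbilical vein endothelial cells co-cultured with PBMC; PBMC (75,000/well) pre-treated with compound 1 h, then activated with SEB and TSST-1 (20 ng/mL final each) for 90 h. Alamar Blue added 6 h, fluorescence 546/580 nm; bidirectional fit versus DMSO.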

[4] = read-out: Interleukin-8 (IL8), CXCL8 (gene 3576); assay: BSK_SAg_IL8: BioMAP Diversity Plus: SAg Assay for Interleukin-8 (IL8) Biomarker Activity (AID 2283094); settings: primary human HUVEC with PBMC; actives raise or lower the signal
Procedure, shortened: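 Human umbilical vein endothelial cells co-cultured with PBMC, stimulated with superantigen; IL-8 measured by ELISA 24 h after chemical dosing. Bidirectional fitting versus DMSO; SRB staining in parallel cultures tracks cytotoxicity.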

[5] = BSK_SAg_Proliferation: Cell Proliferation Assessment in the BioMAP Diversity Plus: SAg Assay (AID 2283095); settings: primary human HUVEC with PBMC
Procedure, shortened: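 Human umbilical vein endothelial cells co-cultured with PBMC; sulforhodamine B total-protein staining (0.1% SRB after 10% TCA fixation, absorbance 560 nm) at 96 h in sub-confluent culture. Fitted bidirectionally against DMSO.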

[6] = BSK_SAg_SRB: Viability Assessment in the BioMAP Diversity Plus: SAg Assay (AID 2283096); settings: primary human HUVEC with PBMC;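 also: cells read one day after compound addition; hits may be either gain or loss of signal compared with DMSO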
Procedure, shortened: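 Endothelial/PBMC primary human co-culture; compound 24 h; fix 10% TCA, stain 0.1% SRB, A560; protein content as cytotoxicity proxy; bidirectional curve fit, DMSO = baseline.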

[7] = target: human CYP2A6, CYP2A6 (gene 1548) (UniProt P11509); assay: NVS_ADME_hCYP2A6: NovaScreen (NVS) CYP450-related Enzyme Activity (ADME) Assay for human CYP2A6 (AID 2283099; active = hit-call score of the fitted dose curve at least 0.9, where 1 is the maximum)
human CYP2A6, CYP2A6 (gene 1548), sequence (P11509 whole entry, looked up): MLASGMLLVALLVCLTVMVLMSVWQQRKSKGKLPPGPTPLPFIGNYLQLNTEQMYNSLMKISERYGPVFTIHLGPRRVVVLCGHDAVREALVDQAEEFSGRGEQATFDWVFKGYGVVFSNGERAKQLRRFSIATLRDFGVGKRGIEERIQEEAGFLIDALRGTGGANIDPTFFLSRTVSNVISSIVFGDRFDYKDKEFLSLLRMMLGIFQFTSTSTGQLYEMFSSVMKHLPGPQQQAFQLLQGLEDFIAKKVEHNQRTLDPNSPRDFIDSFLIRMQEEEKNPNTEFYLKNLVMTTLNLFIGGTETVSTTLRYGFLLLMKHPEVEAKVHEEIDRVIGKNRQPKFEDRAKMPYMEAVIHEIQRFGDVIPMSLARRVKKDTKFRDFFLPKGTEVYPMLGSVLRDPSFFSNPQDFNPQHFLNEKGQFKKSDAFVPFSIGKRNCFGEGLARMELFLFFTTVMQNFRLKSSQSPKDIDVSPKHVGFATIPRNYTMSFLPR
Procedure, shortened: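 Loss of fluorescence signal relative to acetonitrile vehicle reported CYP2A6 inhibition in a cell-free system using insect-cell-derived enzyme. Readings were taken at 0.5 h; top concentration in follow-up dose series was 20 uM.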

[8] = target: Cytochrome P450 2C19 (Homo sapiens) (UniProt P33261); assay: NVS_ADME_hCYP2C19: NovaScreen (NVS) CYP450-related Enzyme Activity (ADME) Assay for human CYP2C19 (AID 2283113; active = hit-call score of the fitted dose curve at least 0.9, where 1 is the maximum;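 as to AC50: potency for inhibition seen as loss of fluorescent signal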)
Procedure, shortened: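 Biochemical CYP2C19 inhibition screen: insect-cell recombinant protein plus fluorescent substrate, 1 h, fluorescence intensity. Acetonitrile defined baseline activity. Single 10 uM concentration in duplicate, with concentration-response follow-up for actives.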

[9] = target: human CYP1A1, CYP1A1 (gene 1543) (UniProt P04798); assay: NVS_ADME_hCYP1A1: NovaScreen (NVS) CYP450-related Enzyme Activity (ADME) Assay for human CYP1A1 (AID 2283100; active = hit-call score of the fitted dose curve at least 0.9, where 1 is the maximum)
human CYP1A1, CYP1A1 (gene 1543), sequence (P04798 whole entry, looked up): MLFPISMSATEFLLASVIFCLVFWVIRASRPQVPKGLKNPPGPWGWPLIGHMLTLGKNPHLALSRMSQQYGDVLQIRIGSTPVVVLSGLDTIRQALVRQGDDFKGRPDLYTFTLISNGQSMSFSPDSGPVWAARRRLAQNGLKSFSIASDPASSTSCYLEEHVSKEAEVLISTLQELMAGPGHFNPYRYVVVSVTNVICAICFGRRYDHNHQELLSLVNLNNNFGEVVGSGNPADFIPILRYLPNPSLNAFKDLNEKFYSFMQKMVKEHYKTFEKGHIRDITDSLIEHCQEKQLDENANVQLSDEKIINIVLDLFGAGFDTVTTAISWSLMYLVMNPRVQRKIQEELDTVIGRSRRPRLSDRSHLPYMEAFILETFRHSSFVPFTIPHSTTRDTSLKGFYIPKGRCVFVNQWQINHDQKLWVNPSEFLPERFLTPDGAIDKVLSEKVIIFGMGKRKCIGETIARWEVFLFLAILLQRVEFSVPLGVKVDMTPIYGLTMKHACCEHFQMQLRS
Procedure, shortened: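 Inhibition of recombinant CYP1A1 turnover was assessed fluorometrically in a biochemical format 1 h after compound exposure. Testing began at 10 uM in duplicate and progressed to concentration series reaching 20 uM, with on-plate positive and negative controls.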

[10] = target: human CYP2C9, CYP2C9 (gene 1559) (UniProt P11712); assay: NVS_ADME_hCYP2C9: NovaScreen (NVS) CYP450-related Enzyme Activity (ADME) Assay for human CYP2C9 (AID 2283108; active = hit-call score of the fitted dose curve at least 0.9, where 1 is the maximum)
human CYP2C9, CYP2C9 (gene 1559), sequence (P11712 whole entry, looked up): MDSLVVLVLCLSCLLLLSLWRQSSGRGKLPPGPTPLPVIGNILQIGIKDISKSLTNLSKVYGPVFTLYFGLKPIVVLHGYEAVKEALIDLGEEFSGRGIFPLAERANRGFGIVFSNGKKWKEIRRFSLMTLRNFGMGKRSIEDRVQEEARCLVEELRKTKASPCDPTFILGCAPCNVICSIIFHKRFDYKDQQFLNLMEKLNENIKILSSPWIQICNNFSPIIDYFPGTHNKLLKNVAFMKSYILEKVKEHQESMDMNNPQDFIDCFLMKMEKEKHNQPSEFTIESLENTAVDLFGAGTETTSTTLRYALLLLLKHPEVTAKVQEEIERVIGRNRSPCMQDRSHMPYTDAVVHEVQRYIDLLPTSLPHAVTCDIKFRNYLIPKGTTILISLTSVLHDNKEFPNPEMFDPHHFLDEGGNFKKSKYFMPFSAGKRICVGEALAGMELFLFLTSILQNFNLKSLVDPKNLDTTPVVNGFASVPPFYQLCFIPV
Procedure, shortened: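 Cell-free assay of recombinant human CYP2C9 produced in Sf9 cells, with enzyme activity read by fluorescence intensity 0.75 h after compound addition. Loss of signal versus an acetonitrile negative control indicates inhibition. Primary screen used 10 uM in duplicate; actives were retested in concentration series.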

[11] = target: human CYP1A2, CYP1A2 (gene 1544) (UniProt P05177); assay: NVS_ADME_hCYP1A2: NovaScreen (NVS) CYP450-related Enzyme Activity (ADME) Assay for human CYP1A2 (AID 2283102; active = hit-call score of the fitted dose curve at least 0.9, where 1 is the maximum;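 also: potency for inhibition since loss of fluorescence marks reduced CYP1A2 activity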)
human CYP1A2, CYP1A2 (gene 1544), sequence (P05177 whole entry, looked up): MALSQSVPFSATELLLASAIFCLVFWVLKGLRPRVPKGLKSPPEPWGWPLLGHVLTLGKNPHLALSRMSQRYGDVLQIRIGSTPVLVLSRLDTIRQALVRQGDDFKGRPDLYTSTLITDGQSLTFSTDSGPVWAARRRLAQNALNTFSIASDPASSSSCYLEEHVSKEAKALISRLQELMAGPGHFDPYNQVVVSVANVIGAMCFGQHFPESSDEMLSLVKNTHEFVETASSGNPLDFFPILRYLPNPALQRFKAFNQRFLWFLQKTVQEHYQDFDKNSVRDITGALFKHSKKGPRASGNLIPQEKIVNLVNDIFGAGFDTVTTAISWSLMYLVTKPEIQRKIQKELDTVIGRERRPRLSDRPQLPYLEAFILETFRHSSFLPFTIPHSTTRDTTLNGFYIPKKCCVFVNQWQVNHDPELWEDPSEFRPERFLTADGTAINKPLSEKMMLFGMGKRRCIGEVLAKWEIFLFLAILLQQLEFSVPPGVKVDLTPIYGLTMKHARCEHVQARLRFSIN
Procedure, shortened: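 Inhibition scored as decrease in fluorescent product versus acetonitrile negative control. Enzyme: insect-cell recombinant human CYP1A2, substrate-specific, cell-free. Reading at 0.5 h; 10 uM duplicate initial screen with positive and negative controls on every plate.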

[12] = target: human CYP2D6, CYP2D6 (gene 1565) (UniProt P10635); assay: NVS_ADME_hCYP2D6: NovaScreen (NVS) CYP450-related Enzyme Activity (ADME) Assay for human CYP2D6 (AID 2283107; active = hit-call score of the fitted dose curve at least 0.9, where 1 is the maximum)
human CYP2D6, CYP2D6 (gene 1565), sequence (P10635 whole entry, looked up): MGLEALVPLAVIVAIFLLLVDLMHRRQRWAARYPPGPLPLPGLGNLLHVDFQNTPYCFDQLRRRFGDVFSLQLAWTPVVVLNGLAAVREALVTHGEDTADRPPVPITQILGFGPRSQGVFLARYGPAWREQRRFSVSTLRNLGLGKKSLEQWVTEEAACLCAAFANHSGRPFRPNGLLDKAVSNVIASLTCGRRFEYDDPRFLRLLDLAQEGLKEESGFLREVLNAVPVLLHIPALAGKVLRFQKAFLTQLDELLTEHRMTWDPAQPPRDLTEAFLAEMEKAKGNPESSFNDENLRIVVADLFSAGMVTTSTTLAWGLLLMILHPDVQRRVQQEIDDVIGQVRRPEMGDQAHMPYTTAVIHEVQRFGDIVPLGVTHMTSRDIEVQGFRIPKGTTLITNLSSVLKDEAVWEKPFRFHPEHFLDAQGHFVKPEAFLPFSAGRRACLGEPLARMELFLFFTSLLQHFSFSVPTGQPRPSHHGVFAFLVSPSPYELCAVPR
Procedure, shortened: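 Biochemical fluorescence assay, insect-cell-derived enzyme. Read at 1 h; inhibition taken from loss of signal against acetonitrile. Screened at 10 uM in duplicate, with concentration series for actives.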

[13] = target: Cytochrome P450 3A4 (Homo sapiens) (UniProt P08684); assay: NVS_ADME_hCYP3A4: NovaScreen (NVS) CYP450-related Enzyme Activity (ADME) Assay for human CYP3A4 (AID 2283110; active = hit-call score of the fitted dose curve at least 0.9, where 1 is the maximum)
Cytochrome P450 3A4 (Homo sapiens), sequence (P08684 whole entry, looked up): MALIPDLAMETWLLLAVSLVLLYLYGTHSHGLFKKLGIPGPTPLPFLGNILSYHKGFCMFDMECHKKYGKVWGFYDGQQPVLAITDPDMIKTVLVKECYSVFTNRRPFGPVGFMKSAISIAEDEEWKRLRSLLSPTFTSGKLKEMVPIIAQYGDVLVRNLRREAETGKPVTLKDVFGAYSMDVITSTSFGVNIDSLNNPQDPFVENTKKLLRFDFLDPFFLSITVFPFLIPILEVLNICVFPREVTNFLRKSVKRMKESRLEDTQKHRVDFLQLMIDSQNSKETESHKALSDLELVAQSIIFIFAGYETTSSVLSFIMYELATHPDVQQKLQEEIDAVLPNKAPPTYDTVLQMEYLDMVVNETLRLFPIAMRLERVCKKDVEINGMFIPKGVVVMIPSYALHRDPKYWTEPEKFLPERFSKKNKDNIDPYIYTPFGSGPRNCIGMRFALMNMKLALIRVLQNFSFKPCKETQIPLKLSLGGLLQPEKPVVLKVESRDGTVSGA
Procedure, shortened: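 Cell-free assay using insect-cell-expressed human CYP3A4 with a fluorogenic substrate; fluorescence intensity was read 0.33 hour after dosing. Loss of signal relative to acetonitrile vehicle indicated inhibition. Primary single-concentration screen at 10 uM, in duplicate, then concentration series.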

[14] = read-out: Monokine induced gamma interferon (MIG), CXCL9 (gene 4283); assay: BSK_SAg_MIG: BioMAP Diversity Plus: SAg Assay for Monokine induced gamma interferon (MIG) Biomarker Activity (AID 2283092); settings: primary human HUVEC with PBMC; actives raise or lower the signal
Procedure, shortened: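 Measures CXCL9 protein by ELISA in a human vascular primary-cell co-culture (umbilical vein endothelium with PBMC) 24 h after chemical addition. Activity is scored up or down from the DMSO control.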

[15] = target: human CYP19A1, CYP19A1 (gene 1588) (UniProt P11511); assay: NVS_ADME_hCYP19A1: NovaScreen (NVS) CYP450-related Enzyme Activity (ADME) Assay for human CYP19A1 (AID 2283098; active = hit-call score of the fitted dose curve at least 0.9, where 1 is the maximum;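 as to AC50: potency for inhibitors seen as loss of fluorescent enzyme signal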)
human CYP19A1, CYP19A1 (gene 1588), sequence (P11511 whole entry, looked up): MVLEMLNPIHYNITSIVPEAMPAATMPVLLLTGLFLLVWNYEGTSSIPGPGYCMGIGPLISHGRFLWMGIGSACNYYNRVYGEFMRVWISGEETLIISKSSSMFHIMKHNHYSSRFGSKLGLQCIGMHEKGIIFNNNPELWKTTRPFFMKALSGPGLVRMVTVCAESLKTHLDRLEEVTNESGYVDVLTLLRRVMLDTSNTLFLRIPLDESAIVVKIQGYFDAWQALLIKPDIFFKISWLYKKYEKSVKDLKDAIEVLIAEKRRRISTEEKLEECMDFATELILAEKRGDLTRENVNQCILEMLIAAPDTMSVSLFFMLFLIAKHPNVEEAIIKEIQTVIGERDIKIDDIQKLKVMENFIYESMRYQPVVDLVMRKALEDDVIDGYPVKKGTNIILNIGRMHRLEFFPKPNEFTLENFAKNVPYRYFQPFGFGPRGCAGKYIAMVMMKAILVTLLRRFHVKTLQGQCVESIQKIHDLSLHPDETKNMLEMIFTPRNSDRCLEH
Procedure, shortened: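 Cell-free enzyme assay with recombinant protein and a specific fluorogenic substrate, read by fluorescence intensity 0.5 h after dosing. Primary screen ran in duplicate at 10 uM; actives were retested in concentration series. Loss of signal versus acetonitrile baseline.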

[16] = target: human CYP4F12, CYP4F12 (gene 66002) (UniProt Q9HCS2); assay: NVS_ADME_hCYP4F12: NovaScreen (NVS) CYP450-related Enzyme Activity (ADME) Assay for human CYP4F12 (AID 2283111; active = hit-call score of the fitted dose curve at least 0.9, where 1 is the maximum)
human CYP4F12, CYP4F12 (gene 66002), sequence (Q9HCS2 whole entry, looked up): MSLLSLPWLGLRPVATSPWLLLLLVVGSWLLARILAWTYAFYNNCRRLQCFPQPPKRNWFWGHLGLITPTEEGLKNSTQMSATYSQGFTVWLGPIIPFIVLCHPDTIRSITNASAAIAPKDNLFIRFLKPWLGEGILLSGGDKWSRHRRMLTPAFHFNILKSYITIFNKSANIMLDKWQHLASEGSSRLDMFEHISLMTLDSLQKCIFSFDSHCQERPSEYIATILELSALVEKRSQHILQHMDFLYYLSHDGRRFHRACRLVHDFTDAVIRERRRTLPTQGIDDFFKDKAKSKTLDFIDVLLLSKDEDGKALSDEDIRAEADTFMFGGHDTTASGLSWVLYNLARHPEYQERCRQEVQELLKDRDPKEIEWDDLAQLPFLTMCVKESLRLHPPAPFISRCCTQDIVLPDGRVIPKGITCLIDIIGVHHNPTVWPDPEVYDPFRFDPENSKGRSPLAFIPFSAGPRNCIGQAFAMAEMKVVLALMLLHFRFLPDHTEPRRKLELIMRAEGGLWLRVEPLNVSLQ
Procedure, shortened: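 Cell-free fluorescence assay of recombinant human CYP4F12 activity on a specific substrate, read 0.5 h after dosing. Primary screen in duplicate at 10 uM, then concentration series for actives; loss of signal fitted against acetonitrile negative control.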

[17] = target: human CYP2B6, CYP2B6 (gene 1555) (UniProt P20813); assay: NVS_ADME_hCYP2B6: NovaScreen (NVS) CYP450-related Enzyme Activity (ADME) Assay for human CYP2B6 (AID 2283101; active = hit-call score of the fitted dose curve at least 0.9, where 1 is the maximum)
Procedure, shortened: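 Recombinant protein, specific fluorescent substrate, read at 1 h post-dosing. Primary: single 10 uM, duplicate; follow-up: concentration series. Activity = signal loss vs acetonitrile baseline, with positive and negative controls on every plate.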

Measured: AC50

E-selectin (Homo sapiens), sequence (P16581 whole entry, looked up): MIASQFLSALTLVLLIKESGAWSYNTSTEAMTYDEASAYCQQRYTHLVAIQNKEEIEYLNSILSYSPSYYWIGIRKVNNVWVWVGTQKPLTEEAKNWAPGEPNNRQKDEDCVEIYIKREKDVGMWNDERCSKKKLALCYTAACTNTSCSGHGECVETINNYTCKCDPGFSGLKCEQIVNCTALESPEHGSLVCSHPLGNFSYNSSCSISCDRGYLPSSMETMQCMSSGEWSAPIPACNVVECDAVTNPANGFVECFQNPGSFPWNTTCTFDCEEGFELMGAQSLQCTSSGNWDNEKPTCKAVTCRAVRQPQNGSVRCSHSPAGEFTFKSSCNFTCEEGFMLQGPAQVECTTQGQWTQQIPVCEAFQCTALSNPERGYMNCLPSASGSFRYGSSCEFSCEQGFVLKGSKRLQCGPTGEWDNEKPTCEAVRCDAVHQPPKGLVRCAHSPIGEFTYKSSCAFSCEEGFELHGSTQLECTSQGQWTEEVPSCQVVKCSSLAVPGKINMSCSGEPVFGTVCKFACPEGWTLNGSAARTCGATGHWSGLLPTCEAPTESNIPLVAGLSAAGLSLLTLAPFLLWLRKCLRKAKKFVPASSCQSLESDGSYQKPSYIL

CCC(=O)O[C@H]1CC[C@H]2[C@@H]3CCC4=CC(=O)CC[C@]4(C)[C@H]3CC[C@]12C
active: [1] 30.1 µM | [2] 34.2 µM | [3] 37.9 µM | [4] 29.8 µM | [5] 33.3 µM | [6] 29.4 µM

Cc1cccc([N+](=O)[O-])c1
inactive: [1] | [2] | [3] | [4] | [5] | [6] | [7]

CN(C)CCO
inactive: [1] | [2] | [3] | [4] | [5] | [6] | [8]

CCC(C)c1cc([N+](=O)[O-])cc([N+](=O)[O-])c1O (configuration not stated)
active: [1] 23.5 µM | [2] 14.2 µM | [3] 5.36 µM | [4] 8.89 µM | [5] 19.6 µM | [6] 18 µM | [8] 15.2 µM

Nc1ccc(-c2ccc(N)cc2)cc1
inactive: [1] | [2] | [3] | [4] | [5] | [6]
active: [9] 3.1 µM | [10] 10 µM | [8] 8.09 µM

CCCCCCCCCC[N+](C)(C)CCCCCCCCCC
active: [1] 3.45 µM | [2] 2.19 µM | [3] 1.77 µM | [4] 7.36 µM | [5] 0.148 µM | [6] 5.35 µM | [11] 14.3 µM | [12] 1.38 µM | [13] 9.61 µM | [8] 6.37 µM

Cc1ccccc1CO[C@@H]1C[C@@]2(C(C)C)CC[C@]1(C)O2
inactive: [1] | [2] | [3] | [4] | [5] | [6]

CC(C)(O)C(=O)Nc1ccc([N+](=O)[O-])c(C(F)(F)F)c1
active: [15] 6.99 µM and 5.59 µM | [11] 3.38 µM | [8] 3.49 µM
inactive: [1] | [14] | [3] | [4] | [5] | [6] | [15] | [10]

O=C(N[C@H]1CN2CCC1CC2)c1cc2ccoc2cn1
inactive: [1] | [2] | [3] | [4] | [5] | [6]
active: [12] 2.09 µM

CC1=C2C[C@H]3[C@@H](CC=C4C[C@@H](O)CC[C@@]43C)[C@@H]2CC[C@]12O[C@@H]1C[C@H](C)CN[C@H]1[C@H]2C
inactive: [1] | [2] | [3] | [4] | [5] | [6]

Cc1ccccc1[N+](=O)[O-]
inactive: [1] | [2] | [3] | [4] | [5] | [6]

Nn1cnnc1
inactive: [1] | [2] | [3] | [4] | [5] | [6]

Cc1cc(O)ccc1Cl
inactive: [1] | [2] | [3] | [4] | [5] | [6]

COS(=O)(=O)OC
inactive: [1] | [2] | [3] | [4] | [5] | [6]

C1CC2OC2CC1C1CO1 (configuration not stated)
inactive: [1] | [2] | [3] | [4] | [5] | [6]

Cc1ccc(O)c(C)c1
inactive: [1] | [2] | [3] | [4] | [5] | [6] | [16]

CCCN(CCC)N=O
inactive: [1] | [2] | [3] | [4] | [5] | [6] | [15]

CO/C=C(/C(=O)OC)c1ccccc1COc1cccc(C(F)(F)F)n1
active: [1] 8.9 µM | [2] 6.75 µM | [3] 1.17 µM | [4] 5.66 µM | [5] 4.57 µM | [6] 9.02 µM | [10] 6.85 µM | [8] 1 µM
inactive: [9] | [12]

Cc1cc(-c2ccc(N)c(C)c2)ccc1N
inactive: [1] | [2] | [3] | [4] | [6] | [15]
active: [5] 11.8 µM

Cc1ccccc1O
inactive: [1] | [2] | [3] | [4] | [5] | [6]

ClC1=C(Cl)[C@]2(Cl)[C@@H]3[C@@H]4C[C@@H]([C@H]5O[C@@H]45)[C@@H]3[C@@]1(Cl)C2(Cl)Cl
active: [5] 20 µM | [6] 20 µM | [17] 3.88 µM | [8] 3.57 µM
inactive: [1] | [2] | [3] | [4]

Cc1cccc(C)c1N
inactive: [1] | [2] | [3] | [4] | [5] | [6] | [13]

Sc1ccccc1
inactive: [1] | [2] | [3] | [4] | [5] | [6]

C=CC(=O)NCNC(=O)C=C
inactive: [1] | [2] | [3] | [4] | [5] | [6]

O=C(O)C(F)(F)C(F)(F)C(F)(F)C(F)(F)C(F)(F)C(F)(F)C(F)(F)C(F)(F)C(F)(F)F
active: [1] 30.6 µM and 50.1 µM and 49.7 µM | [2] 34.3 µM and 54.9 µM and 52.9 µM | [3] 29.8 µM and 47.3 µM and 51 µM | [4] 36.3 µM and 49.4 µM and 41.4 µM | [5] 34.1 µM and 46.2 µM and 47.6 µM | [6] 32 µM and 53.5 µM and 54.4 µM | [10] 1.12 µM

Cc1cc2c3c(c1)C(c1ccccc1)=N[C@@H](NC(=O)c1ccncc1)C(=O)N3CC2
active: [1] 20 µM | [2] 4 µM | [4] 6.46 µM
inactive: [3] | [5] | [6] | [7] | [13]

CCOCCOC(C)=O
inactive: [1] | [2] | [3] | [4] | [5] | [6]

O=C(NC(=O)c1cc(F)c(F)cc1Cl)Nc1cc(F)ccc1N1CCC(C(=O)O)CC1
inactive: [1] | [2] | [3] | [4] | [5] | [6]
